# Among all 310,000 compounds or so, about 2,200 (0.71%) showed an effect of 50% or more. The effect is printed as a negative number. The sample as a whole holds a higher share of strong results than the screen did.
# Molecular target: human ether-à-go-go-related gene (hERG) potassium channel (human, UniProt Q12809)
# Assay: primary screen, population patch clamp on CHO cells stably expressing hERG; higher = less effect of the substance
# Chain of human ether-à-go-go-related gene (hERG) potassium channel (Q12809 whole entry, looked up): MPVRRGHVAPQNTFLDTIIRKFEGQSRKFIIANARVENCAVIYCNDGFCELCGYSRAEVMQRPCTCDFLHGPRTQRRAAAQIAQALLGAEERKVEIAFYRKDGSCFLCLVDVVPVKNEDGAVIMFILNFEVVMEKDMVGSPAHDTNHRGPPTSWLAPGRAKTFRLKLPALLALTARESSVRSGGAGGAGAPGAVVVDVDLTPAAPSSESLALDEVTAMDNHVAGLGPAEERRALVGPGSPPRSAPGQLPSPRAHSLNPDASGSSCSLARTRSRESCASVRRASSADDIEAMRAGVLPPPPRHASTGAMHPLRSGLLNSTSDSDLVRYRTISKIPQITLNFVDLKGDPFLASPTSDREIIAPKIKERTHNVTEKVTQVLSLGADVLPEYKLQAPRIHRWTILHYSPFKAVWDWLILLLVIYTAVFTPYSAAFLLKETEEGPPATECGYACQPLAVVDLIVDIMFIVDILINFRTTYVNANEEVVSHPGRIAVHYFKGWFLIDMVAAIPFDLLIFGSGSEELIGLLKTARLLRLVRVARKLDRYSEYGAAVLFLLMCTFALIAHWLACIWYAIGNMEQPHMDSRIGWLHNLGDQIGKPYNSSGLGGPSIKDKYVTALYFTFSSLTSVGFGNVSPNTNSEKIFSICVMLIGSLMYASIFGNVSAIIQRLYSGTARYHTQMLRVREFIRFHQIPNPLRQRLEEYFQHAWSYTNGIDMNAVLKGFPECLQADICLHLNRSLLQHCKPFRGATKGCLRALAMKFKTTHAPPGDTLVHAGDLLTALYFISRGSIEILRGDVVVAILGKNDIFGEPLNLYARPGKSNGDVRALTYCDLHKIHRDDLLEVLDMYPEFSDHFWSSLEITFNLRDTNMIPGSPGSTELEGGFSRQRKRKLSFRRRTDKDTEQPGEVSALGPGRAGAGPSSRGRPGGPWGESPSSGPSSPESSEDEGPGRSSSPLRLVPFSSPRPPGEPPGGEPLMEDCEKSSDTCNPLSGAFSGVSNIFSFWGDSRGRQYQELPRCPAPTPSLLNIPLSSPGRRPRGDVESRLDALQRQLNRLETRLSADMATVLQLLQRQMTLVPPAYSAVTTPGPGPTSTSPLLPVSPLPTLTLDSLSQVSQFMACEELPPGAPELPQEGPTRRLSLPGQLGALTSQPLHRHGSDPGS
row,Compound,"hERG current change (%, negative = inhibition) at 1uM [%]"
1,CN(Cc1ccccc1)S(=O)(=O)c1cc2c3c(c1)CCN3C(=O)CC2,6.98
2,COc1cccc(OC)c1OCCCN1CCC(Cc2ccccc2)CC1.O=C(O)C(=O)O,-79.3
3,COc1c(Cl)cc(Cl)cc1CNCCNCC(C)O.Cl (stereo not drawn),5.98
4,CCOc1ccc(C(=O)N2CCC(C(=O)c3ccc4c(c3)OCCO4)CC2)cc1,-61.5
5,Cc1ccc(Cc2ccc(C(=O)NNC(N)=S)o2)cc1,3.74
6,CCCCCCn1c(=O)[nH]c2c(c1=O)CCC2,11.6
7,COc1ccc(-n2nnnc2SCC(=O)c2ccc(O)c(O)c2)cc1,1.49
8,O=C(CCCSc1nc2ccccc2[nH]1)N1CCN(c2ccccc2)CC1,-32.8
9,CC(NC(=O)c1ccccc1)c1nc2ccccc2n1Cc1ccc(C#N)cc1 (stereo not drawn),-35.6
10,CCOC(=O)C1(CCCc2ccccc2)CCN(Cc2nccn2CC)CC1,-45.8
11,Cc1ccc(OCC(=O)N2CCc3ccccc32)cc1,10.7
12,CCOC(=O)N1CCN(Cc2nc(N)nc(Nc3ccc(Oc4ccccc4)cc3)n2)CC1,-36.8
13,O=C(C1CCN(C2CCN(Cc3ccc4cc(F)ccc4n3)CC2)CC1)N1CCCC1,-78.3
14,CNC(=O)CSc1nc2cc(S(=O)(=O)Nc3ccccc3OC)ccc2o1,9.52
15,CCOc1ccc(NC(=S)NCCCN2CCN(c3ccc(OC)cc3)CC2)cc1,-29.3
16,COc1ccc(C2CC(=O)C(C=NCCN3CCN(C(=S)Nc4ccccc4)CC3)=C(O)C2)cc1OC (stereo not drawn),1.75
17,Cc1cccc(C)c1NC(=O)NC1(C(=O)NCc2ccncc2)CCCCC1,12.6
18,Cc1ccc(CN2CCN(Cc3ccccn3)CC2CCO)cc1 (stereo not drawn),-5.1
19,COCCN(CC1CCCN(C2Cc3ccccc3C2)C1)C(=O)CCC(C)=O (stereo not drawn),7.77
20,COCCn1c(C)cc(C(=O)CSc2nnnn2C2CCCC2)c1C,-58.4
21,O=C(c1cccs1)N1CCN(c2nc3ccccc3s2)CC1,7.28

row,Compound,"hERG current change (%, negative = inhibition) at 1uM [%]"
1,CCc1nnc(NC(=O)C2COc3ccccc3O2)s1 (stereo not drawn),2.41
2,CCN1CCN(c2c(C(=O)c3ccc(OC)cc3)cnc3ccccc23)CC1,-67.9
3,Cc1ccc(P(=S)(c2ccc(C)o2)N2CCOCC2)o1,3.25
4,CCOC(=O)c1cnc2c(C(=O)OC)cccc2c1NCCN1CCOCC1,-47.1
5,O=C(CCC(=O)N1CCOc2ccc(Cl)cc21)NCCCN1CCN(c2ccccc2F)CC1,-22.2
6,CCOc1ccccc1CN1CCN(CCCc2ccccc2)CC1CCO (stereo not drawn),-30
7,CCOc1ccc(C(=O)CCC(=O)N2CCC(C(=O)OC)CC2)cc1,10.1
8,CCOC(=O)N1CCC(NC(=O)C2CCCN(Cc3nc(-c4cccc(C)c4)oc3C)C2)CC1 (stereo not drawn),-24.2
9,CC(CCc1ccc(O)cc1)NCc1ccc(Br)cc1 (stereo not drawn),-66.8
10,O=C(CCN1CCN(S(=O)(=O)c2ccc(Cl)cc2)CC1)Nc1ccccc1F,4.11
11,Cc1cccc(NC(=O)CN2CCN(C(=O)C(C)Oc3ccc(C#N)cc3)CC2)c1C (stereo not drawn),-54.7
12,O=C(NC1CCN(Cc2cccc([N+](=O)[O-])c2)CC1)c1ccccc1,-3.19
13,CCCOc1ccc(C(=O)N2CCN(c3ccc(N)cc3Cl)CC2)cc1,-6.51
14,O=C(CN(Cc1ccccc1)S(=O)(=O)c1ccc(Cl)cc1)NCC1CCCO1 (stereo not drawn),3.41
15,CN1CCN(C(=O)c2cnn(-c3ccccc3)c2NC(=O)c2ccccc2)CC1,10.4
16,COc1ccc(CN2C=C3C(=O)C(C)(OC(=O)C4CCCC4)C(=O)C=C3C=C2c2ccsc2)cc1 (stereo not drawn),-2.57
17,COc1ccc(CCC(=O)N2CCN(c3ccccc3)CC2)cc1OC,13.5
18,CCC1CCCN1Cn1cnc2c([nH]c3ccc(Cl)cc32)c1=O (stereo not drawn),-70.9
19,CN(C(=O)c1ccc(OC2CCN(S(=O)(=O)N(C)C)CC2)cc1)C1CCCCC1,-1.59
20,CCCCCCCN1C2=NCCCN2c2ccccc21.Cl,-21.6
21,CC1CCCN(C(=O)CSc2cnc3ccccc3n2)C1 (stereo not drawn),-9.88

# — paper PMC4336329 (PLoS ONE, 2015)
